Experimental data published in PubChem BioAssay AID371 (SRMLSC, 2006).
Values joined by “and” are separate entries in the source; they are usually repeats but may differ in a detail not shown here. Equal values may be shown once. Among all 3,300 compounds or so, about 280 (8.5%) were called active.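 The calls were made as follows: active = mean growth inhibition over the two runs of 50% or more; inactive = mean growth inhibition under 50%.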 The sample as a whole holds a higher share of actives than the screen did.

Assay: A549 NSCLC cell proliferation inhibitors – ATP luminescence, human non-small cell lung line, primary screen (AID 371);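 also: compound exposure lasted 72 h before the ATP read; 0% = untreated cell signal and 100% = no luminescence left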
Details: at 10 µM, active compounds read high

Structure (SMILES)	growth inhibition
O=C1C2ON(c3ccccc3)C(c3cccnc3)C2C(=O)N1c1ccccc1 (configuration not stated)	-1.13% (inactive)
Cc1nn(CC(=O)N2CCOCC2)c(=O)c2ccccc12	2.14% (inactive)
Clc1ccc2[nH]c3c(NCCCN4CCOCC4)ncnc3c2c1	89.9% (active)
C=CCOc1nc(-c2ccncc2)nc2ccccc12	18.5% (inactive)
CCOC(=O)c1ccc(CC2S/C(=C(\C#N)C(C)=O)NC2=O)cc1 (configuration not stated)	26.4% (inactive)
COC(=O)c1cc(Br)c(=O)n(Cc2ccc3c(c2)OCO3)c1	9.14% (inactive)
O=C1OC(Nc2ccc(Br)cc2F)c2ccccc21 (configuration not stated)	3.02% (inactive)
N#Cc1nc(COc2ccc(Cl)cc2)oc1N1CCN(Cc2ccccc2)CC1	21.8% (inactive)
CC(C)NCC(O)COc1ccc(CCOCC2CC2)cc1 (configuration not stated)	-0.79% (inactive)
N#Cc1c(N2CCOCC2)nc(-c2ccco2)c2c1CCCC2	7.04% (inactive)
CCCc1nnc(NC(=O)Nc2ccccc2OC)s1	17.3% (inactive)
CC(=O)Nc1ccc(Oc2ccc3nc(C)[nH]c3c2)cc1	10.6% (inactive)
CCc1cc2c(=O)c(-c3nc4ccccc4[nH]3)coc2cc1OC(=O)N1CCOCC1	-4.96% (inactive)
CCOC(=O)c1[nH]c2ccccc2c1NC(=O)CCN1CCN(C(=O)OCC)CC1	1.45% (inactive)
OCCNc1ncnc2c1c(-c1ccccc1)c(-c1ccccc1)n2Cc1ccco1	53.2% (active)
C#CCSC1=C(C#N)C(c2cccs2)C(C(=O)OCC)=C(C)N1 (configuration not stated)	47.5% (inactive)
CC(C)(C)C1=Nn2c(nnc2-c2ccco2)SC1	2.63% (inactive)
O=C(O)C1CCCCN1S(=O)(=O)c1cccc2nsnc12 (configuration not stated)	-0.55% (inactive)
N#C/C(=C\c1ccc(O)c(O)c1)C(=O)NCCCc1ccccc1	64.3% (active)
O=C(c1ccc(F)cc1)C1CCN(CCn2c(=O)[nH]c3ccccc3c2=O)CC1	8.97% (inactive)
COc1cccc(C2=CC(c3ccccc3)n3nnnc3N2)c1 (configuration not stated)	72.7% (active)
COc1ccc2[nH]cc(C(=O)CN(C)CCc3ccc(OC)c(OC)c3)c2c1	15.3% (inactive)
COc1ccc(/C(O)=C2/C(=O)C(=O)N(CCN3CCOCC3)C2c2ccccn2)cc1OC (configuration not stated)	0.85% (inactive)
CS(=O)(=O)c1ccc2nc(NC(NC(=O)c3ccco3)(C(F)(F)F)C(F)(F)F)sc2c1	29.9% (inactive)
CCOC(=O)c1c(C)[nH]sc1=S	3.75% (inactive)

Structure (SMILES)	growth inhibition
COc1cccc(C(=O)N2CCN(Cc3ccccn3)CC2)c1OC	-2.78% (inactive)
CC1(C)Cc2c(oc3ncn4ncnc4c23)CO1	0.31% (inactive)
COc1cccc(N2CCN(c3ncnc4c3[nH]c3ccccc34)CC2C)c1 (configuration not stated)	91.9% (active)
Cc1c(/C(O)=C2\C(=O)C(=O)N(CCN(C)C)C2c2cccs2)cnn1-c1ccccc1 (configuration not stated)	0.12% (inactive)
CCc1[nH]c(=O)c(C#N)c2c1CCCC2	2.12% (inactive)
CC(=O)Nc1ccc(OC(=O)CC2SC(=O)NC2=O)cc1 (configuration not stated)	1.99% (inactive)
O=C1OC(N2CCN(C/C=C/c3ccccc3)CC2)c2ccccc21 (configuration not stated)	7.88% (inactive)
CCOC(=O)c1c(C)n(C)c2ccc(OC)c(NC(=O)CN3CCN(Cc4ccccc4)CC3)c12	12.1% (inactive)
COc1ccc(Nc2nc(Nc3ccc(OC)cc3)nc(-n3[nH]c(=O)c(C)c3C)n2)cc1	39.1% (inactive)
CC1(C)Cc2nc3sc4c(N(CCO)CCO)ncnc4c3cc2CO1	2.92% (inactive)
CC(C)OC(=O)[C@H]1[C@H](c2ccc(Cl)cc2)[C@@](C#N)(C(N)=O)[C@@H]2C=CC(C(N)=O)=CN21	6.9% (inactive)
CN1Cc2c(N3CCOCC3)nc(SCc3ccccc3)c(C#N)c2CC1(C)C	45.5% (inactive)
N#CC(C(=O)Nc1ccc(Cl)c(Cl)c1)=C1Nc2ccccc2N1	38.8% (inactive)
CN1CCN(CCCCOc2ccc(F)cc2)CC1	3.19% (inactive)
COc1ccc2[nH]c(C)c(C(=O)CN3CCN(C(=O)c4ccco4)CC3)c2c1	7.48% (inactive)
Clc1ccc(-n2ncc3c(NCc4cccs4)ncnc32)cc1	20.6% (inactive)
O=C1CC(NCc2ccncc2)C(=O)N1c1ccc(Cl)cc1 (configuration not stated)	-4.36% (inactive)
CCC(=O)Nc1nc2ccccc2n1Cc1ccccc1C	64.4% (active)
CCN1CCCC1Cn1cnc2c([nH]c3ccc(C)cc32)c1=O (configuration not stated)	6.64% (inactive)
Cc1nc2c(o1)CCc1ccccc1C2O (configuration not stated)	0.13% (inactive)
CCCCNC(=O)N1CCOCCOCCN(C(=O)NCCCC)CCOCCOCC1	2.12% (inactive)
Cc1cc(=O)oc(C)c1C(=O)N1CCN(Cc2ccc3c(c2)OCO3)CC1	8.78% (inactive)
COc1cc2nc(N3CCN(C(=O)c4ccco4)CC3)nc(N)c2cc1OC	82.5% (active)
c1ccc(C2Nc3ccccc3-c3nc4ccccc4n32)nc1 (configuration not stated)	26% (inactive)
CCN(CC)CC(=O)Nc1c(C)cccc1C	-1.4% (inactive) and -6.03% (inactive)

Structure (SMILES)	growth inhibition
OC(CCN1CCCC1)(c1ccccc1)C1CCCCC1 (configuration not stated)	7.22% (inactive)
CCC(C(=O)Nc1ncn[nH]1)(C(F)(F)F)C(F)(F)F	2.05% (inactive)
CN(C)c1ccc(O)c2c1CC1CC3[C@@H](N(C)C)C(=O)C(C(N)=O)=C(O)[C@]3(O)C(=O)C1=C2O (some centres not stated)	59.9% (active)
CN1CCN(C(=O)CSc2nc(-c3cccs3)ccc2C#N)CC1	3.23% (inactive)
COC(=O)Nc1nc2ccc(C(=O)c3ccccc3)cc2[nH]1	55.8% (active)
CSc1nc(N)c(C#N)c(-c2ccccc2Cl)c1C#N	60.5% (active)
Cc1nc(N2CCN(Cc3ccccc3)CC2)c(C#N)c2c1COC(C)(C)C2	17.5% (inactive)
Clc1ccc2nc(N3CCNCC3)nc(-c3ccccc3)c2c1	92.3% (active)
N#Cc1c(N2CCCCC2)nc(N2CCCCC2)c2c1CCN(Cc1ccccc1)C2	19.3% (inactive)
COc1cccc(-c2nc(N3CCCCC3)c3ccccc3n2)c1O	49.3% (inactive)
COc1cc(=O)[nH]c(=O)n1CC(=O)c1ccccc1	-1.03% (inactive)
COc1ccc(CCn2c(=N)c(C(=O)NCc3ccco3)cc3c(=O)n4ccccc4nc32)cc1OC	48.2% (inactive)
Cc1ccc(C(=O)/C=C/Nc2cccc(O)c2)cc1	37.1% (inactive)
CCCCOc1ccc(-c2nnc(N)s2)cc1	21.4% (inactive)
CCC(C(=O)OCCN(CC)CC)c1ccccc1 (configuration not stated)	5.51% (inactive)
CC1(C)Cc2c(c(-c3ccccc3)nc(N3CCCC3)c2C(N)=O)CO1	7.2% (inactive)
O=C(Cc1ccc(Cl)cc1)Nc1cccc(-c2nnc(-c3ccco3)o2)c1	20.9% (inactive)
Nc1nc(F)nc2c1ncn2[C@@H]1O[C@H](CO)[C@@H](O)[C@@H]1O	73.1% (active)
CN1CCN(Cc2c(O)ccc3c(-c4ccccc4)cc(=O)oc23)CC1	8.11% (inactive)
CCCSc1nnc2n(C)c(=O)c3c4c(sc3n12)CCC4	20.4% (inactive)
Cc1ccc2[nH]c3c(c2c1)CN(C(=O)CN1CC(C)OC(C)C1)CC3 (configuration not stated)	3.04% (inactive)
Cn1c(NCC(O)c2ccccc2)nc2c1c(=O)n(Cc1ccc(Cl)c(Cl)c1)c(=O)n2C (configuration not stated)	88% (active)
COc1ccccc1-c1cc(-c2cc(Cl)ccc2O)n[nH]1	15% (inactive)
Cn1c(=O)c2c3c(sc2n2c(SCC(N)=O)nnc12)CC(C(C)(C)C)CC3 (configuration not stated)	69.8% (active)
N#Cc1c(N2CCOCC2)nc(N2CCCCC2)c2c1CCN(C1CCCCC1)C2	23.2% (inactive)

Structure (SMILES)	growth inhibition
COC(=O)CCc1c(C)[nH]c(C(=O)OCc2ccccc2)c1C	3.52% (inactive)
Cc1ccc(Cn2ncc3c(N4CCN(c5ccc(C)cc5)CC4)ncnc32)cc1	30.8% (inactive)
CC1(C)Cc2c(C#N)c(N3CCN(C(=O)c4ccco4)CC3)nc(Cc3ccccc3)c2CO1	72.3% (active)
Cc1ccc(N2C(=O)C3ON(c4ccccc4)C(c4ccncc4)C3C2=O)cc1 (configuration not stated)	7.22% (inactive)
COc1ccc(C(CC(=O)N2CCOCC2)C(C)C)cc1 (configuration not stated)	-4.83% (inactive)
O=C(O)CCCC(=O)Nc1ccn(-c2ccccc2)n1	-9.55% (inactive)
CC1CCN(c2[nH]c(=S)c(C#N)c3c2CCCC3)CC1	56% (active)
COc1cccc2c1C(=O)c1c(O)c3c(c(O)c1C2=O)C[C@@](O)(C(=O)CO)C[C@@H]3O[C@H]1C[C@H](N)[C@H](O)[C@H](C)O1	82.1% (active)
Cc1cccn2c(=O)c3cc(C(=O)NCc4cccnc4)c(=N)n(C)c3nc12	-1.19% (inactive)
Cc1ccc(-n2c(N)c(C(N)=O)sc2=S)cc1	6.9% (inactive)
CN1CCN(C2=Nc3ccccc3Oc3ccc(Cl)cc32)CC1	18.5% (inactive)
CCNC(=O)COn1c(SCC(=O)NCC)nc2ccccc2c1=O	-0.37% (inactive)
CCOc1ccc(C2=Nn3c(nnc3-c3ccccn3)SC2)cc1	42.3% (inactive)
CCC(=O)Oc1ccc(/C(CC)=C(\CC)c2ccc(OC(=O)CC)cc2)cc1	71.7% (active)
COc1cc(-n2c3nc4ccccc4nc3c3c(=O)n(Cc4ccco4)cnc32)cc(OC)c1OC	4.1% (inactive)
Cc1coc2c(O)cc3c(c12)OC1(N2CCCCC2)C(=O)NCCCC31 (configuration not stated)	91.4% (active)
CCOC(=O)N1CCN(c2ncnc3c2[nH]c2ccc(OC)cc23)CC1	28.5% (inactive)
Cc1cccc(CN2CCN(C(c3ccccc3)c3ccc(Cl)cc3)CC2)c1 (configuration not stated)	3.35% (inactive)
COc1ccccc1C(=O)NC(=Nc1nc2ccccc2o1)NC(=O)c1ccccc1OC	67.3% (active)
COc1ccc(OC)c(C2C(C(=O)c3ccco3)=C(O)C(=O)N2CCCN2CCOCC2)c1 (configuration not stated)	4.05% (inactive)
Cc1cc(=O)n(CCC(=O)O)c2ccccc12	0.16% (inactive)
COCCCNC(=O)C(C#N)c1nc2ccccc2nc1N1CCCC1 (configuration not stated)	9.56% (inactive)
